# Experimental data: the supplement of paper PMC4840960
# ± gives the standard deviation of the averaged measurements.
# System: E18 rat cortical neuron-glia co-culture
# Experiment: fiber score / MBP score (myelination specific beyond OL differentiation) (ratio); higher = more myelination-specific MBP alignment
# Settings: 5 µM; treatment time: 8 days (DIV5-DIV13)
# In short: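 Reported values are fiber score (continuous MBP fiber length per Olig2+ nucleus) divided by MBP score (thresholded MBP area × intensity per Olig2+ nucleus). They come from primary E18 rat cortical co-cultures treated with library compounds at 1 or 5 µM in myelination medium from DIV5 to DIV13, then fixed in 4 % paraformaldehyde, immunostained for MBP and Olig2 with DAPI, and analysed over four 10X fields per well in duplicate wells.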
row,Structure (SMILES),fiber score / MBP score
1,NC(=O)N1c2ccccc2C=Cc2ccccc21 [Carbamazepine],0.902
2,CCOC(=O)[C@H](CCc1ccccc1)N[C@H]1CCc2ccccc2N(CC(=O)O)C1=O [Benazepril],0.971
3,C[C@H]1C[C@@H]2[C@H]([C@@H](O)C[C@@]3(C)[C@H]2CC[C@]3(O)C(=O)CO)[C@@]2(C)C=CC(=O)C=C12 [Methylprednisolone],1.01
4,CC(=O)[C@H]1CC[C@H]2[C@@H]3CCC4=CC(=O)CC[C@]4(C)[C@H]3CC[C@]12C [Progesterone],0.552
5,O=C(c1ccc(OCCN2CCCCC2)cc1)c1c(-c2ccc(O)cc2)sc2cc(O)ccc12 [Raloxifene],0.788
6,CN(C)CCOC(C)(c1ccccc1)c1ccccn1 (configuration not stated) [Doxylamine],0.969
7,CCOC(=O)O[C@]1(C(=O)OCCl)CC[C@H]2[C@@H]3CCC4=CC(=O)C=C[C@]4(C)[C@H]3[C@@H](O)C[C@@]21C [Loteprednol etabonate],0.881
8,CC(=O)OCC(=O)[C@@]12OC(C)(C)O[C@@H]1C[C@H]1[C@@H]3C[C@H](F)C4=CC(=O)C=C[C@]4(C)[C@@]3(F)[C@@H](O)C[C@@]12C [Fluocinonide],0.291
9,CCCN[C@H]1CCc2nc(N)sc2C1 [Pramipexole],0.903 ± 0.21
10,CC(CCc1ccccc1)NCC(O)c1ccc(O)c(C(N)=O)c1 (configuration not stated) [Labetalol],0.693
11,CC(C)NCC(O)COc1cccc2[nH]ccc12 (configuration not stated) [Pindolol],0.955
12,CC(=O)N1CCN(c2ccc(OCC3COC(Cn4ccnc4)(c4ccc(Cl)cc4Cl)O3)cc2)CC1 (configuration not stated) [Ketoconazole],0.267
